Measured values reported in the supplement of paper PMC3545927.
The other results are listed elsewhere or left out. How many sequences the whole screen found active is unknown.

Target: furin, P09958
Assay: furin cleavage Z-score vs untreated control; higher = more cleavage, active = 3.5 or more, inactive = 1 or less, 8 variable residues between constant flanks
Method in brief: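 The cleavage Z-score is the log read count relative to furin-free reactions, lowess-adjusted and scaled by median absolute deviation. Counts came from sequencing DNA released from bead-bound 8-mer peptide–cDNA fusions after digestion with purified furin for 7.5, 15 or 30 min.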
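Further: purified furin at 1:10 enzyme:substrate in 50 mM HEPES pH 7.5.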

Sequence of furin, P09958 (P09958 whole entry): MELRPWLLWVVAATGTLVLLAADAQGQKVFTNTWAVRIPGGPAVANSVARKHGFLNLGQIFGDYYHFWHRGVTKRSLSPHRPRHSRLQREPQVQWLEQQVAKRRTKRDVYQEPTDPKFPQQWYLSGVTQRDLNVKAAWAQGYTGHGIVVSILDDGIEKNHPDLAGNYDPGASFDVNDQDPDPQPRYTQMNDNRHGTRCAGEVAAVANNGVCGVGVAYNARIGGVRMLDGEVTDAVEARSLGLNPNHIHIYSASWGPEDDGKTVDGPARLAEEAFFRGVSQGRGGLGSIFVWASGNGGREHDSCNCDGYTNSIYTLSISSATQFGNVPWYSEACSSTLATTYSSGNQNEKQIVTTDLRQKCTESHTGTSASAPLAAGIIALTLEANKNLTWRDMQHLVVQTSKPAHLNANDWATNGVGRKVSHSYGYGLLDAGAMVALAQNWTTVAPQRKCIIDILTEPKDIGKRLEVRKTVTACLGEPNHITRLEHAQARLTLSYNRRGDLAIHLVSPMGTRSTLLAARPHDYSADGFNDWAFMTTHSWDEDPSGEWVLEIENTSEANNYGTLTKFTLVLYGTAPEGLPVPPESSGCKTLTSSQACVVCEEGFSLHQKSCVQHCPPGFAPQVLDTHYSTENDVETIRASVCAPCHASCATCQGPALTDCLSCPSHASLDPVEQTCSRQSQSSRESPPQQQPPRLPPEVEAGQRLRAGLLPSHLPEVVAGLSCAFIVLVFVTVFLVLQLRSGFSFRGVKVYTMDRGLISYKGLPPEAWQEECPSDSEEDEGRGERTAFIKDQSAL

B1: HC2512 (peptide)
chain: CASTECSAHLAGNASASA
- furin cleavage Z-score (7.5 min): -0.161 (inactive)
- furin cleavage Z-score (15 min): -0.192 (inactive)
- furin cleavage Z-score (30 min): 2.81

B2: HC129 (peptide)
chain: CAEVVHSTWVAGNASASA
- furin cleavage Z-score (7.5 min): -0.835 (inactive)
- furin cleavage Z-score (15 min): 0.0271 (inactive)
- furin cleavage Z-score (30 min): -0.684 (inactive)

B3: HC383 (peptide)
chain: CAHKFNSSGCAGNASASA
- furin cleavage Z-score (7.5 min): 0.00727 (inactive)
- furin cleavage Z-score (15 min): -1.4 (inactive)
- furin cleavage Z-score (30 min): -0.526 (inactive)

B4: FS-2717 (peptide)
chain: CARLRRSNYFAGNASASA
- furin cleavage Z-score (7.5 min): 0.785 (inactive)
- furin cleavage Z-score (15 min): 3.14
- furin cleavage Z-score (30 min): 4.28 (active)

B5: FS-2280 (peptide)
chain: CARLRRSLPPAGNASASA
- furin cleavage Z-score (7.5 min): 7.15 (active)
- furin cleavage Z-score (15 min): 6.52 (active)
- furin cleavage Z-score (30 min): 7.39 (active)

B6: FS-1607 (peptide)
chain: CARLRRSKRCAGNASASA
- furin cleavage Z-score (7.5 min): 2.93
- furin cleavage Z-score (15 min): 1.58
- furin cleavage Z-score (30 min): 3.77 (active)

B7: FS-1746 (peptide)
chain: CARLRRVKTAAGNASASA
- furin cleavage Z-score (7.5 min): -0.934 (inactive)
- furin cleavage Z-score (15 min): -0.994 (inactive)
- furin cleavage Z-score (30 min): -0.54 (inactive)

B8: FS-2352 (peptide)
chain: CARLRRSLSPAGNASASA
- furin cleavage Z-score (7.5 min): 10.8 (active)
- furin cleavage Z-score (15 min): 9.04 (active)
- furin cleavage Z-score (30 min): 8.19 (active)

B9: FS-916 (peptide)
chain: CARLRRQKKGAGNASASA
- furin cleavage Z-score (7.5 min): -0.934 (inactive)
- furin cleavage Z-score (15 min): -1.47 (inactive)
- furin cleavage Z-score (30 min): -0.511 (inactive)

B10: FS-3161 (peptide)
chain: CARLRRSGRCAGNASASA
- furin cleavage Z-score (7.5 min): 3.21
- furin cleavage Z-score (15 min): -0.166 (inactive)
- furin cleavage Z-score (30 min): 3.48

B11: HC1043 (peptide)
chain: CAMWNFISGIAGNASASA
- furin cleavage Z-score (7.5 min): -0.76 (inactive)
- furin cleavage Z-score (15 min): -0.163 (inactive)
- furin cleavage Z-score (30 min): 1.37

B12: HC427 (peptide)
chain: CADTDVFVLNAGNASASA
- furin cleavage Z-score (7.5 min): -0.554 (inactive)
- furin cleavage Z-score (15 min): -0.537 (inactive)
- furin cleavage Z-score (30 min): -1.25 (inactive)

B13: HC1560 (peptide)
chain: CAKRVYYLTRAGNASASA
- furin cleavage Z-score (7.5 min): 2.27
- furin cleavage Z-score (15 min): 0.852 (inactive)
- furin cleavage Z-score (30 min): -0.874 (inactive)

B14: FS-2518 (peptide)
chain: CARRRRSSKRAGNASASA
- furin cleavage Z-score (7.5 min): 4.4 (active)
- furin cleavage Z-score (15 min): 5.93 (active)
- furin cleavage Z-score (30 min): 5.04 (active)

B15: FS-2795 (peptide)
chain: CARRRRSISRAGNASASA
- furin cleavage Z-score (7.5 min): 6.77 (active)
- furin cleavage Z-score (15 min): 7.84 (active)
- furin cleavage Z-score (30 min): 8.25 (active)

B16: FS-2234 (peptide)
chain: CARRRRSILFAGNASASA
- furin cleavage Z-score (7.5 min): 5.15 (active)
- furin cleavage Z-score (15 min): 6.77 (active)
- furin cleavage Z-score (30 min): 8.96 (active)

B17: FS-2599 (peptide)
chain: CARRRRSSVFAGNASASA
- furin cleavage Z-score (7.5 min): 6.51 (active)
- furin cleavage Z-score (15 min): 7.07 (active)
- furin cleavage Z-score (30 min): 8.27 (active)

B18: HC691 (peptide)
chain: CAIVSTAAQTAGNASASA
- furin cleavage Z-score (7.5 min): -1.17 (inactive)
- furin cleavage Z-score (15 min): -1.15 (inactive)
- furin cleavage Z-score (30 min): -1.22 (inactive)

B19: HC96 (peptide)
chain: CAVVCTSMSYAGNASASA
- furin cleavage Z-score (7.5 min): 1.17
- furin cleavage Z-score (15 min): -0.0848 (inactive)
- furin cleavage Z-score (30 min): 0.455 (inactive)

B20: HC53 (peptide)
chain: CATTPESGSWAGNASASA
- furin cleavage Z-score (7.5 min): -0.759 (inactive)
- furin cleavage Z-score (15 min): -0.574 (inactive)
- furin cleavage Z-score (30 min): -0.54 (inactive)

B21: HC2477 (peptide)
chain: CASTPCSAHLAGNASASA
- furin cleavage Z-score (7.5 min): 0.591 (inactive)
- furin cleavage Z-score (15 min): 0.749 (inactive)
- furin cleavage Z-score (30 min): -1.42 (inactive)

B22: HC139 (peptide)
chain: CAEVVQSTWVAGNASASA
- furin cleavage Z-score (7.5 min): -1.19 (inactive)
- furin cleavage Z-score (15 min): -0.568 (inactive)
- furin cleavage Z-score (30 min): -0.254 (inactive)

B23: HC509 (peptide)
chain: CAVDVQYLYGAGNASASA
- furin cleavage Z-score (7.5 min): -0.528 (inactive)
- furin cleavage Z-score (15 min): 0.269 (inactive)
- furin cleavage Z-score (30 min): 0.219 (inactive)

B24: HC601 (peptide)
chain: CAHPTLVFDIAGNASASA
- furin cleavage Z-score (7.5 min): -0.391 (inactive)
- furin cleavage Z-score (15 min): -1.13 (inactive)
- furin cleavage Z-score (30 min): -0.764 (inactive)

B25: FS-3066 (peptide)
chain: CARRRRSIQNAGNASASA
- furin cleavage Z-score (7.5 min): 7.74 (active)
- furin cleavage Z-score (15 min): 10.2 (active)
- furin cleavage Z-score (30 min): 7.21 (active)

B26: HC1290 (peptide)
chain: CALVAEEDERAGNASASA
- furin cleavage Z-score (7.5 min): -0.68 (inactive)
- furin cleavage Z-score (15 min): -1.05 (inactive)
- furin cleavage Z-score (30 min): -0.546 (inactive)

B27: HC915 (peptide)
chain: CASGMFDSSVAGNASASA
- furin cleavage Z-score (7.5 min): -1.55 (inactive)
- furin cleavage Z-score (15 min): -0.578 (inactive)
- furin cleavage Z-score (30 min): -0.341 (inactive)

B28: FS-765 (peptide)
chain: CAESIRMKRYAGNASASA
- furin cleavage Z-score (7.5 min): 10.4 (active)
- furin cleavage Z-score (15 min): 10.9 (active)
- furin cleavage Z-score (30 min): 9.17 (active)

B29: FS-25 (peptide)
chain: CAESGRGKRYAGNASASA
- furin cleavage Z-score (7.5 min): 2.19
- furin cleavage Z-score (15 min): 4.19 (active)
- furin cleavage Z-score (30 min): 6.23 (active)

B30: HC1796 (peptide)
chain: CAGEMEECSQAGNASASA
- furin cleavage Z-score (7.5 min): -0.269 (inactive)
- furin cleavage Z-score (15 min): 1.03
- furin cleavage Z-score (30 min): 0.391 (inactive)

B31: FS-780 (peptide)
chain: CAGEMRKKRYAGNASASA
- furin cleavage Z-score (7.5 min): 8.98 (active)
- furin cleavage Z-score (15 min): 11.5 (active)
- furin cleavage Z-score (30 min): 11.2 (active)

B32: HC2398 (peptide)
chain: CAEVPCHRTSAGNASASA
- furin cleavage Z-score (7.5 min): 0.843 (inactive)
- furin cleavage Z-score (15 min): -0.111 (inactive)
- furin cleavage Z-score (30 min): 1.35

B33: FS-898 (peptide)
chain: CAWRRRQKRRAGNASASA
- furin cleavage Z-score (7.5 min): 11.1 (active)
- furin cleavage Z-score (15 min): 12.6 (active)
- furin cleavage Z-score (30 min): 10.1 (active)

B34: FS-866 (peptide)
chain: CARYDRQKRRAGNASASA
- furin cleavage Z-score (7.5 min): 5.33 (active)
- furin cleavage Z-score (15 min): 8.92 (active)
- furin cleavage Z-score (30 min): 8.14 (active)

B35: FS-558 (peptide)
chain: CAQRDRQKRRAGNASASA
- furin cleavage Z-score (7.5 min): 8.63 (active)
- furin cleavage Z-score (15 min): 9.96 (active)
- furin cleavage Z-score (30 min): 8.51 (active)

B36: HC1084 (peptide)
chain: CAVLIDILAGAGNASASA
- furin cleavage Z-score (7.5 min): -1.68 (inactive)
- furin cleavage Z-score (15 min): -0.0246 (inactive)
- furin cleavage Z-score (30 min): -1.35 (inactive)

B37: HC1599 (peptide)
chain: CALDLPPIIQAGNASASA
- furin cleavage Z-score (7.5 min): 0.239 (inactive)
- furin cleavage Z-score (15 min): -0.216 (inactive)
- furin cleavage Z-score (30 min): -0.33 (inactive)

B38: HC1870 (peptide)
chain: CATTVCSGSWAGNASASA
- furin cleavage Z-score (7.5 min): -0.934 (inactive)
- furin cleavage Z-score (15 min): -0.656 (inactive)
- furin cleavage Z-score (30 min): -0.569 (inactive)

B39: HC1864 (peptide)
chain: CATTICSGSWAGNASASA
- furin cleavage Z-score (7.5 min): -0.759 (inactive)
- furin cleavage Z-score (15 min): -0.615 (inactive)
- furin cleavage Z-score (30 min): -0.31 (inactive)

B40: HC79 (peptide)
chain: CATTPCQGSWAGNASASA
- furin cleavage Z-score (7.5 min): -0.663 (inactive)
- furin cleavage Z-score (15 min): 0.917 (inactive)
- furin cleavage Z-score (30 min): -0.281 (inactive)

B41: HC1720 (peptide)
chain: CAMECCSQHLAGNASASA
- furin cleavage Z-score (7.5 min): 0.573 (inactive)
- furin cleavage Z-score (15 min): 0.0768 (inactive)
- furin cleavage Z-score (30 min): 0.728 (inactive)

B42: FS-3057 (peptide)
chain: CARRPRDDDSAGNASASA
- furin cleavage Z-score (7.5 min): -0.221 (inactive)
- furin cleavage Z-score (15 min): -0.299 (inactive)
- furin cleavage Z-score (30 min): -1.38 (inactive)

B43: FS-3059 (peptide)
chain: CARRPRLSDRAGNASASA
- furin cleavage Z-score (7.5 min): -0.769 (inactive)
- furin cleavage Z-score (15 min): -0.45 (inactive)
- furin cleavage Z-score (30 min): -0.545 (inactive)

B44: FS-2781 (peptide)
chain: CARRPRHAEQAGNASASA
- furin cleavage Z-score (7.5 min): 4.69 (active)
- furin cleavage Z-score (15 min): 5.7 (active)
- furin cleavage Z-score (30 min): 4 (active)

B45: FS-1933 (peptide)
chain: CARSRRLAEQAGNASASA
- furin cleavage Z-score (7.5 min): 0.188 (inactive)
- furin cleavage Z-score (15 min): 2.91
- furin cleavage Z-score (30 min): 3.14

B46: FS-1920 (peptide)
chain: CARRPRGTMQAGNASASA
- furin cleavage Z-score (7.5 min): 4.44 (active)
- furin cleavage Z-score (15 min): 4.25 (active)
- furin cleavage Z-score (30 min): 6.42 (active)
